This is part of a sample that, as a whole, favours compounds with a hit. Of some 83,000 tested, about 20% had one in any assay.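 96-well plates, one dose, 48 hours. Percent growth reported; active if below 10.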 Values without a mark were called inactive. Calls of active or inactive are those of the source.
Experiments:
Test in all cases: NCI-60 one-dose screen, 48 h (100 = growth as untreated, 0 = no growth, -100 = all killed)
Settings in all cases: 10 µM unless noted
SR leukemia = system: SR leukemia
RPMI-8226 leukemia = system: RPMI-8226 leukemia
OVCAR-8 ovarian = system: OVCAR-8 ovarian
OVCAR-5 ovarian = system: OVCAR-5 ovarian
OVCAR-4 ovarian = system: OVCAR-4 ovarian
IGROV1 ovarian = system: IGROV1 ovarian
OVCAR-3 ovarian = system: OVCAR-3 ovarian
HS 578T breast = system: HS 578T breast
NCI/ADR-RES ovarian = system: NCI/ADR-RES ovarian
T-47D breast = system: T-47D breast
BT-549 breast = system: BT-549 breast
SW-620 colon = system: SW-620 colon
MCF7 breast = system: MCF7 breast
HCT-116 colon = system: HCT-116 colon
HCC-2998 colon = system: HCC-2998 colon
KM12 colon = system: KM12 colon
MDA-MB-435 melanoma = system: MDA-MB-435 melanoma
SK-OV-3 ovarian = system: SK-OV-3 ovarian

| Compound | growth (SR leukemia) | growth (RPMI-8226 leukemia) | growth (OVCAR-8 ovarian) | growth (OVCAR-5 ovarian) [%] | growth (OVCAR-4 ovarian) | growth (IGROV1 ovarian) | growth (OVCAR-3 ovarian) | growth (HS 578T breast) | growth (NCI/ADR-RES ovarian) | growth (T-47D breast) | growth (BT-549 breast) | growth (SW-620 colon) | growth (MCF7 breast) | growth (HCT-116 colon) | growth (HCC-2998 colon) | growth (KM12 colon) | growth (MDA-MB-435 melanoma) | growth (SK-OV-3 ovarian) [%] |
| --- | --- | --- | --- | --- | --- | --- | --- | --- | --- | --- | --- | --- | --- | --- | --- | --- | --- | --- |
| O=[N+]([O-])c1ccc(Sc2ncccn2)c([N+](=O)[O-])c1 | -20.3% (active) | -29.3% (active) | 65.8% | 81.1 | 51.8% | -9.02% (active) | 7.76% (active) | 88.6% | 53.8% | 41.1% | -16.3% (active) | 22.8% | 34.4% | 37.5% | 66.2% | 55.9% | – | – |
| CC1CN(c2oc(-c3ccccc3)nc2C#N)CC(C)O1 (configuration not stated) | 102% | 104% | 102% | 102 | 99.4% | 97.7% | – | 102% | 107% | 94.7% | 99.4% | 104% | 77.1% | 104% | 110% | 103% | – | – |
| COc1ccc(-c2ccc(-c3ccc(C(=N)N)s3)s2)cc1Cl | -16.5% (active) | -39.7% (active) | -23.3% (active) | 68.4 | 72.5% | 5.34% (active) | -90.6% (active) | 87% | 27.8% | 6.3% (active) | 94.9% | -78.7% (active) | -66.2% (active) | -95.8% (active) | 9.04% (active) | -86.1% (active) | -81.4% (active) | – |
| CN(C)CCOC(=O)Nc1ccccc1Cl | 104% | 93.1% | 109% | 121 | – | 106% | 121% | 115% | 105% | 112% | 99.3% | 109% | 103% | 103% | 111% | 112% | 105% | 115 |
| O=S1(=O)CCC(N(/N=C/c2ccco2)c2ccccc2)C1 (configuration not stated) | 91% | 100% | 94.7% | 107 | 127% | 104% | 105% | – | 98.7% | 103% | 101% | 95.4% | 96.4% | 97.4% | 97.6% | 103% | 107% | – |
| COc1cc2c(c(OC)c1OC)-c1ccc(N)c(=O)cc1[C@@H](NC(C)=O)CC2 | 20% | 27.2% | 16.6% | 40.5 | 51% | 1.05% (active) | -54.2% (active) | 19.6% | 75.6% | 59.7% | -12.6% (active) | 22.7% | 14.9% | 1.6% (active) | – | -20.1% (active) | 6.15% (active) | – |
| C=C1CCC2C3(C)COC(c4c(OC)cccc4OC)OC3CCC2(C)C1C/C=C1/C(=O)OCC1O (configuration not stated) | 34.7% | -53.5% (active) | 29.5% | 49.3 | 41.3% | 26.9% | – | – | 30.9% | 54% | 16.9% | 16.2% | 27.8% | 1.8% (active) | 113% | 9.36% (active) | 19.4% | – |
| Clc1cc(Cl)cc(-c2ccc(-c3ccc(/C=N/NC4=NCCN4)cc3)s2)c1 | 8.3% (active) | 9.95% (active) | 85% | 95.2 | 81% | 43.3% | 14.2% | 82.1% | 45.6% | 56.4% | 94.3% | -59.7% (active) | 16% | -10.4% (active) | 19.3% | -2.85% (active) | 25.8% | – |
| Cc1ccc(-c2cc3nc(C(Cl)Cl)nc(-c4cccnc4)n3n2)cc1 | 14.6% | 16.5% | 22.7% | 24.2 | 9.57% (active) | 33.6% | -40.7% (active) | 28.3% | -3.44% (active) | 37.9% | 73.4% | 0.933% (active) | 41.5% | 6.32% (active) | -53.9% (active) | -35.4% (active) | 1.09% (active) | – |
| CC(C)C1=CC2=C(C=O)C[C@@H]3[C@](C)(CCC[C@@]3(C)C(=O)OCC#CCN3CCCC3)[C@H]2CC1 | 26.4% | 33.8% | 77.9% | 88.1 | 78.1% | 75.4% | 88.7% | 67.9% | 82.2% | 54.7% | 63.9% | 88% | 85.7% | 50.3% | 93.9% | 75.1% | 92.8% | – |
| COc1ccc(S(=O)(=O)n2ccc(-c3ccc4c(c3)CCC(C)(C)O4)n2)cc1OC | 60.2% | 59% | 74.6% | 105 | 46% | 84.3% | 70.9% | 91.5% | 56.5% | 43.7% | – | 79.9% | 64.3% | 61.5% | 78.9% | 71.4% | 79.6% | – |
| Nc1cccc(-c2nc3sccn3c2-c2ccnc(NCCNS(=O)(=O)c3ccc(C(F)(F)F)cc3)n2)c1 | 35.4% | 61.7% | 38.3% | 90.5 | 43.2% | 36.3% | 53.4% | -15.1% (active) | 71.5% | 46.2% | 52.7% | 100% | – | 55.1% | 121% | 61.5% | 27% | – |
| CCn1c2ccccc2c2cc(NC(=O)Nc3ccc([N+](=O)[O-])cc3C)ccc21 | -2.84% (active) | -21.4% (active) | 49.9% | 57.9 | 44.2% | 43% | -2.64% (active) | 52.7% | 23.1% | 29.3% | 79.2% | 51.9% | 35.7% | 31.6% | 10.5% | 26.5% | 17.4% | – |
| N=C(N)c1ccc(-c2ccc(-c3ccc4ccccc4c3)s2)cc1 | 6.46% (active) | 60.7% | 102% | 110 | 100% | 91.3% | – | 104% | 98.8% | 97.6% | 96.2% | 19.3% | 67.9% | 78.6% | 100% | 40.7% | 36.6% | – |
| c1cc2[nH]ncc2cc1-c1nc2ccc3[nH]ncc3c2c2c1CCC2 | 10.9% | 42.5% | 53.9% | 91.7 | 57.9% | 22.6% | 56.4% | 14.9% | 58.1% | 56.8% | 38.3% | 12.6% | 32% | 16.9% | 73.7% | 31.4% | -7.86% (active) | – |
| O=C(O)COc1ccc(-c2cssc2=S)cc1 | 54.8% | 113% | 101% | 98.7 | 103% | 112% | 122% | – | 108% | 95.5% | 116% | 107% | 93.2% | 109% | 125% | 109% | 102% | – |
| Clc1cc(Cl)c2nc(-c3ccc(-c4ccc(/C=N/NC5=NCCN5)cc4)s3)cn2c1 | 11.2% | 37.6% | 97.9% | 104 | 85.6% | 84.3% | 97.9% | 86.6% | 97.7% | 79.6% | 90.9% | 79.2% | 57.8% | 86.3% | 105% | 93% | – | – |

— PubChem BioAssay (NCI)
